# D1 antagonist: human D1 dopamine receptor antagonism; HEK293 TREx D1 cells, calcium flux, dopamine EC80; active compounds read low; activity change, negative = inhibition, % at 10 µM; actives 3.2% (n = 360,000); in the data active means activity change below about -30%; further: on the % scale 0 is the no-effect control and ±100 the full control effect
#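 Calcium flux readout: force-coupled, inducible Hek293 Trex D1 line, cells induced overnight at 30 C with tetracycline, dye-loaded 30–90 min at RT. Antagonism scored against EC80 dopamine challenge given 180 s after compound.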
# TRHR ag: agonists of human TRH receptor. activation, % at 2 µM. TRHR cells, calcium flux fluo-8, FDSS agonist mode. actives 0.18% (n = 360,000); further: 0% is about no effect
# Target sequence (P34981 whole entry, looked up): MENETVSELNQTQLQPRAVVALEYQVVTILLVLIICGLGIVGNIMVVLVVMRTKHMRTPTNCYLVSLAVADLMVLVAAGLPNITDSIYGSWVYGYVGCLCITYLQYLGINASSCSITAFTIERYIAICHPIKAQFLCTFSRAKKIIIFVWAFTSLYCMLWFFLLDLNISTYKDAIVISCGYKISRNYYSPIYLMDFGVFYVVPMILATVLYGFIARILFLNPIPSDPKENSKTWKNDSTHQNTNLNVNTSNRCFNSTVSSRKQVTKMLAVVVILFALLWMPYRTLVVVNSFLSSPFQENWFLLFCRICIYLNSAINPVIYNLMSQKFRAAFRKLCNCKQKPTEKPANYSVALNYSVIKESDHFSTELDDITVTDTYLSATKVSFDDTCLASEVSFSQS
#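 Steps: seed TRHR cells overnight; add fluo-8 no-wash Ca dye, RT 30 min–1.5 h; record 10 s baseline; pin-transfer compounds; monitor fluorescence 1 cycle/s for the agonist window. Calcium increases flag candidate agonists.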
# TRHR enhancer: TRH receptor (human) allosteric enhancement; TRHR cells, fluo-8 calcium fluorescence, EC20 TRH enhancement; P34981; actives 0.66% (n = 360,000); enhancement, % at 2 µM; in the data active means enhancement above about 30%; further: 0% is about no effect
#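 TRHR-expressing cells loaded with fluo-8 calcium dye were read kinetically (ex 480/em 530) during compound addition, then stimulated with an EC20 of TRH (10 nM final). Enhancement of the Gq-mediated intracellular calcium response was scored.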
# D1 agonist: agonists of human D1 dopamine receptor | activation, % at 2 µM | HEK293 T-REx D1 cells, calcium flux, agonist mode | actives 1% (n = 360,000) | AID 504660 | P21728; further: 0% is about no effect
#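 Inducible HEK293 T-REx D1 cells, force-coupled to calcium signalling, were plated at 4000 cells/well with tetracycline and held overnight at 30 C. After no-wash calcium dye loading, compound-evoked calcium rise over 180 s flagged agonists.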
# D1 potentiator: human D1 dopamine receptor positive modulation. HEK293 TREx D1 cells, calcium flux, dopamine EC20 potentiation. potentiation, % at 10 µM. actives 0.036% (n = 360,000); in the data active means potentiation above about 30%; further: 0% is about no effect
# Starred values were filed as active, the others as inactive; . = no result shown; ! = a repeat was not active. A selection: hits, their analogues and other compounds. The true share with any hit is near 4.7%. Unless noted, no stated cut-off is given here; in the data, active means activation above about 30%; inactive means the rest.
SMILES,D1 antagonist,TRHR ag,TRHR enhancer,D1 agonist,D1 potentiator
O=C(c1cc2c(s1)-c1ccccc1OC2)N1CCc2ccccc2C1,-54*,2,-1,1,-8
COc1cc(C(=O)N/N=C/c2ccc(OC(=O)c3cccc(C)c3)cc2)ccc1O,4,-1,9,2,11
CCc1ccc(CNC(=O)c2cnc3c(C)cccn3c2=O)cc1,29,1,-3,0,-1
COc1cc(Nc2cc(C)nc3ncnn23)cc(OC)c1,-5,-1,4,-2,4
Cc1ccc(Cl)cc1N1CCN(C(=O)c2cc3c(=O)n(C)c4ccccc4c3n2C)CC1,-36*,2,-2,3,.
Cc1c(C(=O)NCCSCc2c(Cl)cccc2Cl)cccc1[N+](=O)[O-],-32*,-3,4,44*,-6
COc1ccc(OC)c(-c2cc(C(=O)NCc3ccco3)no2)c1,-34*,0,-5,3,-16
COc1cc(C2CC(=O)Oc3c2c(=O)[nH]c2ccccc32)cc(OC)c1OC (stereo unspecified),-8,0,31*,-1,-2
COc1ccc(-c2nc(CN(Cc3cnn(C)c3)C(C)C)c(C)o2)c(OC)c1,-31*,0,7,0,-2
COc1ccc(N(C)S(=O)(=O)c2ccc3c(c2)n(C)c(=O)c(=O)n3C)cc1,6,-1,-3,-2,-2
COc1ccccc1Nc1nn2c(=O)c3ccc(C(=O)N4CCCCC4)cc3nc2s1,-43*!,-1,-6,1,-4
CCCCC1CC(CSc2ncn[nH]2)OC1=O (stereo unspecified),-36*,0,-1,0,1
COc1cccc(C2CC(C(F)(F)F)n3ncc(C(=O)NC(C)(C)C)c3N2)c1 (stereo unspecified),5,0,-3,0,5
CCOc1ccc(CNC(=O)C2CCCN(S(=O)(=O)c3ccc4c(ccn4C)c3)C2)cc1 (stereo unspecified),-20,0,1,4,-3
CN(C(=O)CSc1nnc(-c2ccco2)n1Cc1ccccc1)C1CCS(=O)(=O)C1 (stereo unspecified),-37*,0,1,1,11
CCN(CC)C(=O)C1CCCN(C(=O)c2oc3ccc(C)cc3c2C)C1 (stereo unspecified),30,0,2,1,-1
Cc1ccccc1CSc1nc2c(sc3ccccc32)c(=O)n1CCCC(=O)NCCCOC(C)C,-40*,0,7,7,-6
COc1ccc(CCNC(=O)C2(C)CCC(=O)N2Cc2ccc(F)cc2Cl)cc1OC (stereo unspecified),-33*,-1,-1,0,-2
NS(=O)(=O)c1ccc(NC(=O)COc2ccc(C(=O)c3ccc(F)cc3)cc2)cc1,-27,1,4,4,-13
Cc1ccc(-c2nnn(CC(=O)N3CCCCC3)n2)cc1,8,0,-1,0,28
Cc1cc(C)n(S(=O)(=O)c2cc(C)c(C)cc2C)n1,-31*,-2,6,1,-12
CCOC(=O)c1ccccc1NC(=O)CN(c1ccccc1OC)S(=O)(=O)c1ccc(C)cc1,-10,2,-15,6,-1
Cc1cccc(N2CCN(CCCNC(=O)Cn3ncc4c([nH]c5ccccc54)c3=O)CC2C)c1 (stereo unspecified),-10,0,3,-1,-1
COc1ncnc(OC)c1S(=O)(=O)Nc1ccc(C(F)(F)F)cc1,-31*,-1,-3,0,-7
CCc1ccc(N2C(=O)CN(Cc3ccc(OC)c(OC)c3)C2=S)cc1,-83*,0,4,2,0
SMILES,D1 antagonist,TRHR ag,TRHR enhancer,D1 agonist,D1 potentiator
Cc1ccc(C(C)C)c(OCCn2c(=O)oc3ccccc32)c1,3,-3,3,37*,-4
COc1ccc(NC(=O)COC(=O)CC2CC3CCC2C3)c([N+](=O)[O-])c1 (stereo unspecified),-97*,0,3,4,-2
CC(C)(C)NC(=O)NC(=O)COC(=O)CCC1CCCC1,-1,5,1,2,4
OCC1(Cc2cccc(C(F)(F)F)c2)CCN(Cc2cc(F)cc(F)c2)CC1,8,2,-6,0,5
Cc1cccc(Nc2nc3ccccc3s2)c1C,-2,8,-10,30*,5
COc1ccccc1OCc1cc(C(=O)NCc2ccc(N3CCCC3=O)cc2)no1,-13,-1,-3,3,-9
CCOc1ccccc1C(=O)NC1CCN(CC(=O)Nc2cc(OC)ccc2OC)CC1,-31*,-1,-5,0,-11
COc1cccc(/C=C2\SC(=S)N(CCC(=O)N3CCCCC3CCO)C2=O)c1 (stereo unspecified),-31*,0,11,5,-1
CC(NCc1ccccc1)C1COc2ccccc2O1 (stereo unspecified),10,0,31*,2,-3
CCN1CCN(c2ccc(NC(=O)c3cccnc3)cc2Cl)CC1,7,-1,-1,1,-6
CCCc1cnc2c(c1SCc1cccc(F)c1)c(=O)n(C)c(=O)n2C,.,0,-2,9,8
CCOc1ccc(CC(=O)N2CCc3cc(OC)c(OC)cc3C2COc2ccc3c(C)cc(=O)oc3c2)cc1 (stereo unspecified),0,0,2,3,2
CCN(CC)CCN1C(=O)C(=O)/C(=C(/O)c2c(C)[nH]c(C(=O)OC)c2C)C1c1ccco1 (stereo unspecified),1,0,30*,1,-2
CCCOc1ccc(NC(=O)CC2C(=O)N(CC)C(=S)N2CCNC(C)=O)cc1 (stereo unspecified),-1,1,-2,1,2
Cc1ccc(-c2nnc(Nc3ccc(Cl)c(Cl)c3)c3ccccc23)cc1S(=O)(=O)NCCO,-49*,-2,8,6,-2
CCOC(=O)c1cccc(NC(=O)Cc2ccc(NC(=O)N3CCCCc4ccccc43)cc2)c1,-1,0,3,7,-5
C=C(C)Cn1c(C)cc(C)c(S(=O)(=O)c2cccc(C)c2)c1=O,-10,-2,-7,3,3
Cn1cc(CCC(=O)NCCCc2ccccc2)c2ccccc21,-7,-1,0,0,1
CC(C)N1CCc2c(sc(NC(=O)c3cc(-c4cccs4)nc4ccccc34)c2C(N)=O)C1,0,27,10,83*,-4
O=C(Nc1nc(-c2cccs2)cs1)C1=COCCO1,-82*,-1,18,0,-5
COCCN1C(=O)/C(=C/c2ccc(N3CCCC3)cc2C)SC1=S,-9,53*,24,224*,4
COCCCNCCCCOc1ccc(Br)cc1C,-35*,1,1,37*,-18
COc1ccc(-c2nc(S(=O)(=O)c3ccc(Cl)cc3)c(N3CCCCCC3)o2)cc1,15,0,-6,-1,-3
CN(CC(=O)Nc1ccc(Cl)c(C(F)(F)F)c1)C(=O)c1ccc(OCC2CCCO2)cc1 (stereo unspecified),-49*,2,5,3,-20
O=C(Nc1nc(-c2ccccn2)cs1)c1ccco1,5,-1,1,2,-4
